Source: PubChem
Only some compounds are listed: those with a hit (about 4.8% of all), similar ones and a draw of the others.
NALP1 inh: inhibitors of NALP1 inflammasome in yeast. S. cerevisiae NALP1/ASC/caspase-1 growth, X-gal OD620, 72 h. inhibition, % at 10 µM. 280,000 compounds, 0.61% hits. AID 2071; in the data active means inhibition mostly above about 24%, no sharp cut-off; inactive means mostly below about 32%
SKKanGAS inh: inhibitors of SKKanGAS S. pyogenes growth in kanamycin (SK-promoter or general growth effect) | BacTiter-Glo, 6 h | inhibition, % at 7.5 µM | 300,000 compounds, 1.3% hits | AID 1662;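 active means mean replicate score, as percent of positive control median, at least 50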;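 further: strain carries kanamycin resistance gene driven by streptokinase promoter and grows in 40 µg/ml kanamycin; loss of luminescence reflects streptokinase promoter inhibition or plain growth inhibition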
TIM10 inh: growth inhibitors of TIM10 yeast strain. inhibition, % at 10 µM. 330,000 compounds, 1.4% hits. S. cerevisiae TIM10 strain growth, BacTiter-Glo luminescence, 24 h. AID 463195;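 active means inhibition of 40% or more at the single tested concentration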;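 further: wild-type TIM10 isogenic control strain grown at permissive 25 °C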
tim10-1 inh: inhibits growth of tim10-1 mutant yeast | inhibition, % at 20 µM | S. cerevisiae tim10-1 ts strain growth, BacTiter-Glo, 24 h | 330,000 compounds, 2.2% hits;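 active means inhibition of at least 40%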;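 further: mutant grown at 25 °C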
tim23-1 inh: inhibits growth of tim23-1 mutant yeast | AID 463212 | S. cerevisiae tim23-1 growth, BacTiter-Glo luminescence, 24 h | inhibition, % at 20 µM | 330,000 compounds, 1.3% hits;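 active means growth inhibition of the mutant yeast at or above 50%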;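 further: temperature-sensitive mutant grown at 25 °C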
PfHsp90 set2: growth inhibition of yeast expressing Plasmodium Hsp90; S. cerevisiae expressing PfHsp90, BacTiter-Glo ATP, 48 h; yeast lacking PDR1 and PDR3 efflux regulators; inhibition, % at 9.4 µM; 310,000 compounds, 0.32% hits;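 active means every replicate shows inhibition above about 80%, whatever the replicate mean, limit read from the data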
tim10-1 conf: confirmation of tim10-1 mutant yeast growth inhibitors; 7,400 compounds, 56% hits; inhibition, % at 20 µM; S. cerevisiae tim10-1 ts strain growth, BacTiter-Glo, 24 h; shares compounds with tim10-1 inh;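 active means inhibition of yeast growth at or above a set limit in either of two repeat tests at 20 µM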;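 further: tim10-1 mutant grown at permissive 25 °C to find synthetic lethal compounds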
A number is an active result; i = inactive; nt = no result given.

SMILES	NALP1 inh	SKKanGAS inh	TIM10 inh	tim10-1 inh	tim23-1 inh	PfHsp90 set2	tim10-1 conf
O=C(c1ccc(N2CCN(S(=O)(=O)c3ccccc3)CC2)c([N+](=O)[O-])c1)N1CCOCC1	i	i	i	i	i	i	nt
S=c1nc(-c2ccccc2)[nH]c2ccc(Br)cc12	i	i	i	42.9	i	i	i
CC(=O)Cn1c(CN2CCCCC2)nc2ccccc2c1=O	i	i	i	i	i	i	nt
COc1ccc(-c2c(C(F)(F)F)oc3c(CN4CCN(C)CC4)c(O)ccc3c2=O)cc1	i	i	i	i	i	i	nt
COc1ccc(Cl)cc1C(=O)NC(=S)Nc1ccccc1N1CCOCC1	i	i	i	i	i	i	nt
CCn1nccc1C(=O)Nc1cc(Cl)cc(Cl)c1	i	i	i	40.7	i	i	i
CCOC(=O)c1cnc(-n2nc(C)cc2C)nc1Nc1ccccc1OC	i	nt	nt	nt	nt	nt	nt
Cc1cc(Oc2nc3c(C)cccn3c(=O)c2/C=C(\C#N)S(=O)(=O)c2ccccc2)ccc1Cl	i	i	i	i	i	i	nt
Cn1c(C(=O)N2CCCC(C(=O)O)C2)cc2sccc21 (stereo not given)	i	i	i	i	i	i	nt
CCN(CC)C(=S)SCC(=O)Nc1nc(-c2ccccc2)c(-c2ccccc2)o1	i	83	i	41	i	i	i
COc1ccccc1OCCCOc1ccc(/C=C2\SC(=O)NC2=O)cc1OC	i	i	i	i	i	i	nt
CCSc1nnc2ccc(-c3ccc(C)cc3)nn12	i	i	i	45	i	i	i
CC1CCN(Cc2nnnn2-c2ccc(Cl)cc2)CC1	i	i	i	56	i	i	37
CCc1ccc(NC(=O)N(Cc2ccco2)C(C)c2cccs2)cc1 (stereo not given)	i	i	i	42	i	i	33
N#Cc1c(-n2cccc2/C=N/O)sc2c1CCCC2	i	i	i	41.3	i	i	42.7
N/C(=N\OC(=O)CCC1CCCC1)c1ccccn1	i	i	i	i	i	i	nt
FC(F)(F)c1ccc(N2CCN(c3cc(-c4ccccc4)nc4ncnn34)CC2)nc1	i	i	i	45	i	i	i
COc1ccc(C(=O)OCc2nnc(-c3ccccc3)o2)cc1S(=O)(=O)N1CCOCC1	nt	i	i	i	i	i	nt
CCn1c(COc2ccccc2)nnc1SCC(=O)CC(=O)Nc1ccccc1OC	i	i	i	i	i	nt	nt
Cc1ccc(-n2c(-c3ccccc3)c[n+]3c2CCc2ccccc2-3)c(C)c1	i	nt	i	43	i	nt	i
COc1ccc(Oc2nc(-c3ccncc3)nc3ccccc23)cc1	i	i	i	i	i	i	nt
Cn1ncc(Cl)c1C(=O)N1CCc2ccccc21	i	i	i	i	i	nt	nt
CC(C)(C)C(=O)Nc1cccc(-c2nc3ccccc3c(=O)o2)c1	i	i	i	40.2	i	i	48.4
O=c1c2ccccc2nc(SCc2cn3ccsc3n2)n1-c1ccc(F)cc1	i	i	i	43	i	i	i
COc1ccccc1C(=O)Nc1nnc(S(=O)(=O)N2CCCCCC2)s1	i	i	i	i	i	i	nt
SMILES	NALP1 inh	SKKanGAS inh	TIM10 inh	tim10-1 inh	tim23-1 inh	PfHsp90 set2	tim10-1 conf
c1ccc(Cn2nnc3c(N4CCC5(CC4)OCCO5)ncnc32)cc1	i	i	i	42	i	i	i
O=S(=O)(NCc1ccccc1)c1ccc(-c2cnc(C3CC3)o2)cc1	i	i	i	i	i	i	nt
O=C(/C=C/c1cccs1)Nc1cccc(NC(=O)/C=C/c2cccs2)n1	i	i	i	40.1	i	i	i
COc1ccc(/C=N/NC(=O)CC(=O)NCc2cccnc2)c(OC)c1	nt	i	i	i	i	i	nt
Cc1c(C(=O)N2CCN(Cc3ccc4c(c3)OCO4)CC2)sc2ncnc(N3CCN(c4ccccc4F)CC3)c12	i	i	i	41	i	i	i
COc1cccc(CNC(=O)c2ccc3c(c2)S(=O)(=O)N=C2CCCCCN23)c1	i	i	i	i	i	i	nt
CC(C)OCCCn1c(-c2ccc(Br)cc2)c[nH]c1=S	i	i	i	42.8	i	i	i
CC1CCCCN1C(=O)/C(=C\c1ccccc1)c1ccccc1 (stereo not given)	i	i	i	42	i	i	31
CCOc1cc(/C=C2\C(=O)N(Cc3ccc(C)cc3)C(C)=C2C(=O)OC)ccc1O	i	i	i	44.1	i	i	i
Cc1cccc(Sc2ccc([N+](=O)[O-])cc2[N+](=O)[O-])n1	i	i	i	43.7	i	i	i
C/C(=N\NC(=S)NCc1ccccc1)c1ccc(Cl)s1	i	i	i	41	i	i	33
CCc1ccc(Nc2n[n+](-c3ccccc3)c(/C=C/c3ccccc3)s2)cc1	i	i	i	43	i	nt	i
CCOC(=O)c1c(NC(=O)C2C3CCC(O3)C2C(=O)O)sc(C)c1-c1ccc(F)cc1 (stereo not given)	i	i	i	i	i	i	nt
O=C(c1cc(COc2ccc(F)cc2Cl)on1)N1CCCC(OCc2cccnc2)C1 (stereo not given)	i	i	i	44.4	i	i	i
Cc1cccc(N2C(=O)C(O)=C(C(=O)c3cccs3)C2c2ccccc2)n1 (stereo not given)	i	i	i	i	i	i	nt
COc1cc(/C=C/C(=O)NC(C)C)ccc1OCc1ccccc1	i	i	i	i	i	i	nt
Cc1cccc(NC(=O)c2ccc(S(=O)(=O)N3CCCCC3C)cc2)n1 (stereo not given)	i	i	i	41.1	i	i	i
CC(C)Cn1c(N)c(C(=O)COC(=O)/C=C/c2ccccc2)c(=O)n(C)c1=O	nt	i	i	42	i	i	i
COc1ccc(C)cc1NC(=O)CCN1CCN(C/C=C/c2ccccc2)CC1	i	i	i	i	i	i	nt
COc1ccc(N2CCN(C(=O)COC(=O)Cc3c(F)cccc3Cl)CC2)cc1	nt	i	i	45	i	i	i
O=C(COc1ccccc1Cl)NC(=S)Nc1ccccc1N1CCCC1	i	i	i	51.1	i	i	i
COc1ccc(CN(C)CC(=O)NC(=O)NCc2ccccc2)c(OC)c1	i	i	i	i	i	i	nt
Cc1c(C(=O)N2CCN(Cc3ccc4c(c3)OCO4)CC2)sc2ncnc(N3CCN(c4ccccc4)CC3)c12	i	i	i	48	i	i	i
CC(C)C(=O)Nc1ccc(-c2nc3ccccc3c(=O)o2)cc1	i	i	i	56.1	i	i	41.0
CCCCc1ccc(NC(=S)NCc2ccc(OC)cc2)cc1	i	i	i	46	i	i	i
CC1CCN(c2ccccc2NC(=S)NC(=O)C(C)(C)C)CC1	i	57.9	i	48.6	i	i	32.5
Cc1ccc(NC(=O)C2CCCC2)cc1Cl	nt	i	i	i	i	i	nt
